Measured values from PubChem BioAssay (NCI).
The panel holds about 83,000 compounds, 20% with a hit somewhere; the sample as a whole holds those more often.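 Single-concentration screen, 48 h exposure, 96-well plates. Endpoint: percent growth. Below 10 = active.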 Unmarked numbers belong to inactive results. Active and inactive are the calls of the source.

Each compound was assayed on HL-60(TB) leukemia (assay: NCI-60 one-dose screen, 48 h (100 = growth as untreated, 0 = no growth, -100 = all killed)). Settings: 10 µM unless noted.
Compound `COc1ccc(NS(=O)(=O)c2ccc(-c3cnc(C4CC4)o3)cc2)cc1` has a growth of 76.3%.
For `COc1cc(/C=C2\CCC/C(=C\c3cc(CN4CCCC4)c(O)c(OC)c3)C2=O)cc(CN2CCCC2)c1O`, the growth was 5.18% (active).
`O=C(/C=C/c1cccc(O)c1)c1ccccc1O` showed a growth of 66%.
